Measured values published in PubChem BioAssay AID651635 (National Center for Advancing Translational Sciences (NCATS), 2012).
Out of some 400,000 compounds screened, about 1,900 (0.47%) were called active. About 14% were inconclusive and are not listed. This is one part of a sample in which actives are shown more often than they occur. The call rests on the fitted dose curve; in most records, active means well fitted cell-killing curve with a large enough effect; inconclusive means small, poorly fitted or top-dose-only effect, or effect the other way; inactive means no such curve, though single readings can be large or run the other way.

assay: Viability Counterscreen for Primary qHTS for Inhibitors of ATXN expression; conditions: S2 cells (HEK-293 line with an ATXN2-luciferase reporter) viability, CellTiter-Fluor protease fluorescence, 24 h; series mostly up to 56.7 µM; activity change, negative = cytotoxicity: at the top concentration; further: nearly all actives have a fitted effect of over 40% in size
Potency means the concentration at half of the fitted maximal effect.

Structure (SMILES) | Potency | activity change, negative = cytotoxicity
Cc1nnc(N2CCC(C(=O)Nc3ccc(F)cc3)CC2)c2nn(-c3ccc(Cl)cc3)c(C)c12 | 20 µM (active) | 
C=CC[C@@H](CC(=O)N[C@H](CO)Cc1ccccc1)C(=O)N[C@H](C)COC(=O)[C@@H](CC=C)Cc1ccc(F)cc1 |  | -42.4% (inactive)
Cc1ccc(NS(=O)(=O)c2cc3c(cc2Br)NC(=O)CO3)cc1C |  | -26.2% (inactive)
Cc1cccc(Cc2c(C)nc3nc(SCc4ccccc4Cl)nn3c2C)c1 |  | -21.8% (inactive)
CCc1noc(C)c1C(=O)NCCN1Cc2cc(OC)ccc2OC(CC)C1 (stereo unspecified) |  | -3.48% (inactive)
N#Cc1ccc(-c2nc3c(Cl)cc(C(F)(F)F)cn3c2Cc2ccccc2C(F)(F)F)cc1 |  | -15.8% (inactive)
C=CC[C@@H](CC(=O)N[C@H](CO)Cc1ccccc1)C(=O)N[C@@H](COC(=O)[C@@H](CC=C)Cc1ccc(F)cc1)Cc1c[nH]c2ccccc12 |  | -20.2% (inactive)
Cc1ccc(-c2csc(-c3c[nH]c4ccccc34)n2)cc1 |  | -12.2% (inactive)
C/C(CC1CC(C)(C)OC1=O)=N/Nc1nc(-c2ccccc2)cs1 (stereo unspecified) |  | -37.1% (inactive)
COc1cccc(CN2CCC3(CC2)c2ccccc2[C@@H](NC(=O)c2ccccc2OC)[C@@H]3O)c1 |  | -15.1% (inactive)
COc1ccc(C[C@H](N)C(=O)N[C@@H]2[C@H](O)[C@H](n3cnc4c(N(C)C)ncnc43)O[C@@H]2CO)cc1 | 2 µM (active) | 
O=C(Nc1ccc(Cl)cc1)C1Cc2c(-c3ccc4c(c3)OCO4)ccnc2O1 (stereo unspecified) |  | -25.3% (inactive)
O=C(c1ccccc1)N1CCN(C(=O)c2cc3nc(-c4ccccc4)cc(C(F)(F)F)n3n2)CC1 |  | -32.8% (inactive)
O=c1cc(COc2cccc(C(F)(F)F)c2)nc2sc3c(n12)CCCC3 |  | -33.8% (inactive)
CCOC(=O)/C(=C\c1ccc([N+](=O)[O-])cc1)C(=O)c1cc(C(C)=O)c(Nc2ccccc2)s1 | 31.6 µM (active) | 
COc1cc(=O)n2c(c1C(=O)N(C)Cc1nccs1)CCN(Cc1ccc(Cl)cc1)CC2 |  | 2.64% (inactive)
COc1ccc2c(c1)CCc1cnc(-n3ncc(C(=O)NCCN4CCOCC4)c3C)nc1-2 |  | -7.73% (inactive)
COc1ccc(CCN2C(=O)C(C)=C(C)C2=O)cc1OC |  | -20.2% (inactive)
O=C(CCl)Nc1ccc(Sc2ccc(NC(=O)CCl)cc2)cc1 | 11.2 µM (active) | 
CCCNC(=O)c1cc(C2CCCN(C(=O)c3ccc4c(c3)CCO4)C2)on1 (stereo unspecified) |  | -32.5% (inactive)
COc1ccc(NC(=O)C2Cc3c(-c4ccc(Cl)cc4)ccnc3O2)cc1 (stereo unspecified) |  | -34.9% (inactive)
Cc1cccc(CNC(=O)c2cnn(-c3nccc(-c4ccccc4F)n3)c2C2CC2)n1 |  | -6.63% (inactive)

Structure (SMILES) | Potency | activity change, negative = cytotoxicity
O=S(=O)(c1ccc(F)cc1)N1CCN(Cc2ccccc2C(F)(F)F)CC1 |  | -24.4% (inactive)
COc1cc(=O)n2c(c1C(=O)NC(C)c1ccco1)CCN(C(=O)c1cn3ccc(C)cc3n1)CC2 (stereo unspecified) |  | -5.3% (inactive)
Cc1coc2c(O)cc3c(c12)OC1(N2CCCCC2)C(=O)NCCCC31 (stereo unspecified) | 31.6 µM (active) | 
C=CC(=O)Nc1ccc(Nc2ccnc(Nc3ccc(N4CCN(C)CC4)cc3)n2)cc1 | 14.1 µM (active) | 
O=S(O)CNc1ccc(S(=O)(=O)c2ccc(NCS(=O)O)cc2)cc1 |  | -5.35% (inactive)
CC(=O)Nc1ccccc1-c1nc(CNC(=O)c2ccc(Cl)cc2)c(C)o1 |  | -11.2% (inactive)
CC(C)c1ccc(S(=O)(=O)Nc2ccc(O)c(Sc3nc4ccccc4s3)c2)cc1 |  | -34% (inactive)
COc1cc(C(=O)OC(C)C(=O)NCC2CCCCC2)cc(NC(=O)c2ccco2)c1OC (stereo unspecified) | 31.6 µM (active) | 
Cn1c(=O)[nH]c(=O)c2c1nc(N1CCN(C(c3ccccc3)c3ccccc3)CC1)n2CCO | 3.16 µM (active) | 
NNc1nnc(Cc2ccncc2)c2ccccc12 |  | -5.09% (inactive)
COc1cccc(NC(=O)C2CCN(c3cc(C)nc4c(-c5ccc(Cl)cc5)c(C)nn34)CC2)c1 |  | -19.3% (inactive)
CCc1ccccc1N1CC(c2nc3ccccc3n2CCCCOc2ccccc2)CC1=O (stereo unspecified) |  | -17.9% (inactive)
CCCCCc1c(Cc2ccccc2)ncn1CCc1ccccc1OC | 22.4 µM (active) | 
COc1ccccc1C1CN(Cc2ccccc2O)Cc2ccccc2O1 (stereo unspecified) |  | -9.48% (inactive)
Cc1ccc2cccc(NC(=O)c3cccc4ccccc34)c2n1 |  | -34.8% (inactive)
O=C(NN=Cc1ccc([N+](=O)[O-])cc1)C1CC1 |  | -5.43% (inactive)
NC(Cc1ccccc1)c1csc(Nc2cc(Oc3ccccc3)ncn2)n1 (stereo unspecified) | 31.6 µM (active) | 
CC(C)(c1ccccc1)c1ccc(OCCN2CCCC2)cc1 |  | 1.01% (inactive)
Cc1c(C(=O)NCC2CCCN(C)C2)cnn1-c1nccc(-c2ccco2)n1 (stereo unspecified) |  | -11.9% (inactive)
CCCCS(=O)(=O)c1oc(-c2cccs2)nc1S(=O)(=O)c1ccccc1 | 3.16 µM (active) | 
COCC1CCCN(Cc2ccc3c(c2)CN(C(=O)c2ccnn2C)CCO3)C1 (stereo unspecified) |  | 2.16% (inactive)
COc1ccccc1Cc1c(-c2ccc(Cl)cc2)nc2ccc(Cl)cn12 |  | -9.29% (inactive)

Structure (SMILES) | Potency | activity change, negative = cytotoxicity
COc1cc(=O)n2c(c1C(=O)NCc1ccco1)CCN(Cc1ccccc1)CC2 |  | -5.97% (inactive)
Cc1ncc2c(c1CNS(=O)(=O)N(C)C)CCN(C(=O)c1ccccc1F)C2 |  | -9.75% (inactive)
COC(=O)Cc1ccc(OCC(=O)Nc2ccc(OC(F)(F)F)cc2)cc1 |  | -27.9% (inactive)
COc1ccc(C)cc1N1C(=O)[C@@H]2C[C@H]1CN2Cc1cccc(OC)c1O |  | -13.5% (inactive)
Cc1c(C(=O)Nc2ccccn2)oc2ccc(Br)cc12 |  | -31.1% (inactive)
CC1(C)OC(=O)C2=C(C[C@@H](C3CCCCC3)O[C@@H]2c2ccc(Cl)cc2)O1 |  | -14.4% (inactive)
CS(=O)(=O)NC(=O)CCC/C=C\C[C@H]1C(=O)C[C@@H](O)[C@@H]1/C=C/[C@H](O)COc1ccccc1 |  | -8.77% (inactive)
Cc1ccc(F)cc1S(=O)(=O)N1CCC(c2nc3ccccc3s2)CC1 |  | -17.6% (inactive)
COc1ccc(-c2csc(C(O)c3cccc(Cl)c3)n2)cn1 (stereo unspecified) |  | -0.881% (inactive)
c1ccc(CN2CCN(Cc3ccc4c(c3)CN(Cc3c[nH]c5ccccc35)CCO4)CC2)nc1 | inactive | 
Cn1c(=O)c2c(ncn2CCc2ccccc2)n(C)c1=O |  | -14.3% (inactive)
C=C1C(=O)[C@]23C[C@H]1CCC2[C@@]1(C)C(C[C@@H]3O)[C@](C)(C(=O)O)CC[C@@H]1O (stereo partly specified) | 15.8 µM (active) | 
COC(=O)CCCCCN1C(=O)NC(c2ccc(-c3ccccc3)cc2)C(C(=O)OCc2ccccc2)=C1C (stereo unspecified) |  | -5.84% (inactive)
Nc1ncnc2c1ncn2[C@@H]1O[C@H](CNC(=O)[C@H](N)Cc2cccnc2)[C@@H](O)[C@H]1O |  | -12% (inactive)
COC(=O)c1cc(Cl)c(NC(C)=O)cc1OC |  | 2.13% (inactive)
CCOC(=O)c1ccn(S(=O)(=O)c2ccc(C)cc2)c1-c1ccccc1 |  | -16% (inactive)
Cc1cc(NS(=O)(=O)c2ccc(NC(=O)c3cccnc3)cc2)nc(C)n1 |  | -27.6% (inactive)
CCCNC(=O)c1cc2c(c(-c3cccc(-c4ccc(C#N)cc4)c3)n1)[C@@H](CCO)N(C(=O)CC)C2 |  | -27.1% (inactive)
CC1(Cc2cccc(C#N)c2)C(=O)Nc2ccc(-c3cccc(C(F)(F)F)c3)cc21 (stereo unspecified) | 25.1 µM (active) | 
CO/N=C(/C(=O)N[C@@H]1C(=O)N2C(C(=O)O)=C(Cn3nnc(C)n3)CS[C@H]12)c1csc(N)n1 |  | -4.23% (inactive)
Cc1cc(Nc2cccc(C(F)(F)F)c2)nc2ccc(NC(=O)c3ccc(=O)[nH]c3)cc12 |  | 1.61% (inactive)
CC(=O)NC(Cc1c[nH]c2ccccc12)C(=O)NCCc1ccccc1 (stereo unspecified) |  | 22% (inactive)

Structure (SMILES) | Potency | activity change, negative = cytotoxicity
COCCCN1CCC(NC(=O)c2cc(Cl)c(N)c3c2OCC3)CC1 |  | -17.6% (inactive)
CCOc1ccc(-c2n[nH]c3c2C(c2ccccc2OC)N(c2ccc(Br)cc2)C3=O)cc1 (stereo unspecified) |  | -27.2% (inactive)
COC(=O)[C@@H]1C[C@H](NC(=O)c2ccccc2C(F)(F)F)CN1Cc1cccc(O)c1 |  | -18.1% (inactive)
COc1cc(=O)n2c(c1C(=O)NC(C)c1ccco1)CCN(Cc1cc(C)cc(C)c1)CC2 (stereo unspecified) |  | -1.1% (inactive)
Cc1nc2nc(NCc3cccc(Br)c3)[nH]n2c(=O)c1Cc1ccccc1 |  | -9.08% (inactive)
COc1cc(/C=C/C(N)=O)cc(OC)c1OC |  | -12.2% (inactive)
CC1(C)[C@H](O[C@H]2O[C@H](C(=O)O)[C@@H](O)[C@H](O)[C@H]2O[C@@H]2O[C@H](C(=O)O)[C@@H](O)[C@H](O)[C@H]2O)CC[C@@]2(C)[C@H]1CC[C@]1(C)[C@H]2C(=O)C=C2[C@H]3C[C@@](C)(C(=O)O)CC[C@]3(C)CC[C@]21C |  | -18.3% (inactive)
O=C(CSc1ncn[nH]1)Nc1ccc(Br)cc1Br |  | -18.1% (inactive)
COc1cc(OC)cc(C(=O)Nc2ccc3nc(Nc4cccc(C(F)(F)F)c4)cc(C)c3c2)c1 |  | 8.18% (inactive)
CC1Cc2[nH][nH]c(=O)c2C(C2CCCC2)O1 (stereo unspecified) |  | -24.8% (inactive)
COc1cccc2[nH]c(C(=O)NCCc3ccccc3)cc12 |  | -21.9% (inactive)
NC(=O)NC(CC(=O)NNC(=O)c1ccccn1)c1ccc(Cl)cc1 (stereo unspecified) |  | -27.3% (inactive)
CC(=O)Nc1ccc(C=CC(=O)c2ccc([N+](=O)[O-])cc2)cc1 |  | -35.6% (inactive)
CCCCC[C@H](C)N1C[C@@H](COCc2ccccc2)Oc2cc(N3CC[C@@H](N(C)C)C3)ccc2S1(=O)=O | 25.1 µM (active) | 
O=C1CCN(Cc2ccc(-c3ccccc3)cc2)CCN1Cc1ccccn1 |  | -0.49% (inactive)
O=C(O)C(=Cc1ccc([N+](=O)[O-])cc1)CCc1ccccc1 |  | 4.26% (inactive)
COc1ccc(-c2nc3nc(C)cc(C)n3c2Nc2c(C)cccc2C)cc1 | 28.2 µM (active) | 
COc1ccc(-n2nc3c(N4CCC(C(=O)NCc5ccccc5)CC4)nnc(C)c3c2C)cc1 |  | -17.5% (inactive)
C=CCC[C@@H](Cc1ccc(F)cc1)C(=O)OC[C@H](Cc1c[nH]c2ccccc12)NC(=O)[C@@H](CC=C)CC(=O)N(CCO)Cc1ccccc1 | 5.62 µM (active) | 
O=c1cc(O)c(-c2cccc(C(F)(F)F)c2)c(Cl)[nH]1 |  | -19.8% (inactive)
